# Most compounds without a hit are left out; they make up all but 0.44% or so of the library.
# Rango-impB inh: prevents formation of the Rango-importin beta complex; Potency, µM (top dose mostly 92.2 µM), for the others: at the highest dose inhibition of complex formation; Rango CFP/YFP FRET sensor + importin beta, 45 min; hit rate 0.031% among 340,000;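 also: 0% = DMSO wells and 100% = buffer wells lacking importin beta; nearly all actives have a fitted effect of over 15% in size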
#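 FRET biosensor Rango (snurportin 1 IBB between N-terminal EYFP and C-terminal Cerulean), 50 nM in PBS/1 mM DTT/0.02% Tween-20/0.1% BSA, preincubated 5 min RT with compound; 0.125 microM importin beta added, 45 min RT, CFP/YFP FRET ratio read.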
# Tb PFK inh-1: T. brucei PFK enzyme inhibition. Potency, µM (highest dose often 57.5 µM), for inactives: top-dose activity, negative = inhibition, most hits filed as inhibitors. hit rate 0.17% among 330,000. T. brucei PFK, ADP-Glo luminescence. O15648; active = well fitted curve in the direction sought with a large enough effect; inconclusive = small, poorly fitted or top-dose-only effect, or another doubt; inactive = no such curve, though single readings can be large; an effect the other way counts as inactive or inconclusive;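 also: 0% = uninhibited 1x PFK enzyme wells and -100% = no-enzyme wells; nearly all actives have a fitted effect of over 60% in size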
# Target sequence (O15648 whole entry, looked up): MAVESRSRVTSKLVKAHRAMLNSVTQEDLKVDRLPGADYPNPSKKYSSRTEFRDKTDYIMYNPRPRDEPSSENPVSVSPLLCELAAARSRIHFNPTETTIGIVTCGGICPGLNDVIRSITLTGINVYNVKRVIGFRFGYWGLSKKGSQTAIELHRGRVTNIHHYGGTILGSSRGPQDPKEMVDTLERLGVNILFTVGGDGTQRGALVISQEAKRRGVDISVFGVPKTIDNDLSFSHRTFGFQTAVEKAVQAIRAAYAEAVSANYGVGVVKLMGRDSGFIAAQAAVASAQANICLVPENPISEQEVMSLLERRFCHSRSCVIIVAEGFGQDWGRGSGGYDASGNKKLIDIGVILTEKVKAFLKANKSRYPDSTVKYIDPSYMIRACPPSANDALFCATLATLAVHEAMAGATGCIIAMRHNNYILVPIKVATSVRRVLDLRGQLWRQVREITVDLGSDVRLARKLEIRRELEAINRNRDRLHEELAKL
#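 1.25 nM PFK with 0.5 mM F6P and 0.1 mM ATP in 0.1 M TEA pH 8.0, 5 mM MgCl2, incubated 45 min at room temperature; ADP measured by ADP-Glo luminescence; compounds titrated up to 57 uM.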
# Rango dissoc inh: inhibitors of RanGTP-induced Rango-importin beta complex dissociation; O95149+P62826; Biochemical FRET Rango-importin beta, RanGTP-induced dissociation; Potency, µM (series often up to 46.1 µM), inactives show top-dose activity change, negative = inhibition; hit rate 0.071% among 340,000; also: % of control where 0% means no effect; nearly all actives have a fitted effect of over 45% in size
#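 Two FRET readings bracket the reaction: one 5 min after compound meets Rango–importin beta, another 45 min after RanGTP-RCC1 (0.6 uM Ran, 0.2 uM RCC1, 2 mM GTP) is added. Only the second defines inhibition.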
# Chronic BCR inh: blocks chronic active B-cell receptor signaling. AID 493014. ABC-DLBCL IkBa-CBG/CBR reporter, luminescence ratio, 4 h. hit rate 0.05% among 340,000. Potency, µM (highest dose often 46.1 µM), inactives show top-dose activity change, negative = inhibition, actives largely listed as inhibitors; active = well fitted inhibition curve with a large enough effect in the signal ratio, with a control signal flat, not every such curve was filed as active; inconclusive = small, poorly fitted or top-dose-only effect, or effect the other way, or a change in a side signal; the % refers to the signal ratio;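 also: plate controls were basal doxycycline-induced cells for no effect and cells given 10 µM MG132 for full effect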
#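 Concentration-response series (up to 46 uM) were applied to TMD8 dual-reporter cells for 4 h at 37C with doxycycline. Green/red ratio, after filter-overlap correction, defined %Activity; red signal alone was normalised to basal cells and zero luminescence.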
# Luc counter: counter-screen: inhibitors of Kinase-Glo firefly luciferase; Q27757; Kinase-Glo luciferase, ATP luminescence, 8 min; Potency, µM (series often up to 38.3 µM), without a hit: at the highest dose activity change, negative = inhibition, hits mostly inhibitors; hit rate 0.28% among 200,000; active = well fitted curve in the direction sought with a large enough effect; inconclusive = small, poorly fitted or top-dose-only effect, or another doubt; inactive = no such curve, though single readings can be large; an effect the other way counts as inactive or inconclusive; also: % is scaled to controls: 0 for no effect and ±100 for the full control effect; nearly all actives have a fitted effect of over 60% in size
#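 Substrate mix (final 50 mM imidazole pH 7.2, 50 mM KCl, 7 mM MgCl2, 10 uM ATP, 0.01% Tween 20, 0.05% BSA) plus pin-tool compound, then Kinase-Glo detection mix; 8 min ambient, luminescence read.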
# Lamin A splicing: modulators of lamin A splicing. hit rate 0.01% among 200,000. AID 1487. HeLa LMNA splicing GFP/RFP minigene ratio, 48 h. Potency, µM (highest dose often 46.1 µM), for inactives: at the highest dose ratio change, negative = inhibition, actives largely listed as inhibitors; active = well fitted inhibition curve with a large enough effect in the signal ratio, with a control signal flat, not every such curve was filed as active; inconclusive = small, poorly fitted or top-dose-only effect, or effect the other way, or a change in a side signal; the % refers to the signal ratio; also: % is scaled to controls: 0 for no effect and ±100 for the full control effect
#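 S3 HeLa stable clones carrying a lamin A-EGFP splicing minigene plus DsRed2 were seeded at 600 cells/well in Opti-MEM with 2% FBS, pin-dosed and incubated 48 h at 37°C. Acumen cytometry (488 nm) gave the GFP/RFP total-intensity ratio.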
# Tb PFK KinaseGlo: orthogonal confirmation of T. brucei phosphofructokinase inhibitors | shares compounds with Tb PFK inh-1 | Tb PFK enzyme, ATP depletion, Kinase-Glo Plus luminescence | Potency, µM (highest dose often 57.5 µM), for the others: top-dose inhibition | hit rate 47% among 1,100 | AID 504636; also: nearly all actives have a fitted effect of over 60% in size
# Tb PFK inh-2: T. brucei PFK enzyme inhibition, hit validation; shares compounds with Tb PFK inh-1; purified T. brucei PFK, ADP-Glo luminescence, 45 min; Potency, µM (top dose mostly 57.5 µM), without a hit: top-dose activity change, negative = inhibition, hits mostly inhibitors; hit rate 41% among 1,100; AID 504637; active = well fitted curve in the direction sought with a large enough effect; inconclusive = small, poorly fitted or top-dose-only effect, or another doubt; inactive = no such curve, though single readings can be large; an effect the other way counts as inactive or inconclusive;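 also: plate controls were full PFK enzyme control for no effect and no enzyme control for full effect; nearly all actives have a fitted effect of over 60% in size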
# * marks the source's active call; other numbers are inactive results; ? = inconclusive; / = no result shown; [ ] = remark or other dose. Unless noted, calls follow the shape of the full dose curve. Potency is read from the fitted curve at half-maximal effect.
SMILES,Rango-impB inh,Tb PFK inh-1,Rango dissoc inh,Chronic BCR inh,Luc counter,Lamin A splicing,Tb PFK KinaseGlo,Tb PFK inh-2
CCn1c(O)c(C(c2ccccn2)c2c(O)n(CC)c(=S)[nH]c2=O)c(=O)[nH]c1=S,-1.0%,-4.5%,-3.4%,8.8%,-4.7%,0.5%,/,/
CCCCCn1c(=O)c(C(=O)Nc2nc(CC(=O)OCC)cs2)c(O)c2ccccc21,-0.5%,-3.5%,-4.0%,-5.8%,-0.9%,-14.0%[46 µM],/,/
O=C(CN1C(=O)c2ccccc2C1=O)NCCc1c[nH]c2ccc(Cl)cc12,4.1%,?,14.9%,?,3.1%,?,21.3µM*,30.1µM*
COc1ccc(OC)c2c1C(=O)C(Cl)=C(Cl)C2=O,2.6%,1.2µM*,-8.6%,?,/,/,0.338µM*,0.675µM*
CC1(C)CC2CCC(O)C2C(CCO)N1 (centres undefined),1.7%,/,10.2%,/,/,/,/,/
Cc1ccc(NC(=O)CSc2ncc3ccccn23)cc1C,-2.6%,9.53µM*,12.4%,4.7%,-1.0%,/,?,-17.7%
O=c1[nH]c(=S)n(Cc2ccco2)c(O)c1C=NCc1cccs1,-13.7%,?,-7.3%,-2.3%,13.2%,0.9%,?,-13.4%
COc1ccc(CCn2c(O)c(C=NCc3cccnc3)c(=O)[nH]c2=O)cc1OC,-0.2%,0.3%,-16.3%,3.1%,1.6%,12.6%,/,/
Cc1ccc(NC(=O)c2ccc(Cl)c(N3C(=O)C=CC3=O)c2)cc1,-2.5%,?,3.5%,?,-1.5%,?,12µM*,?
O=C(CCn1c(=O)oc2ccc(Cl)cc21)N1CCN(c2ccccc2)CC1,-4.3%,6.0%,10.7%,?,/,/,/,/
CCN(CC)c1ccc(C=C2C(=O)NC(=S)NC2=O)cc1,2.8%,?,-0.2%,-9.1%,/,?,/,/
COCCNC(=O)c1c(N)n(CCC(C)C)c2nc3ccccc3nc12,?,1.6%,?,?,-2.0%,3.6%,/,/
O=C(/C=C/c1ccco1)OCC(=O)N1CCCCC1,1.2%,?,11.7%,-2.3%,/,/,6.01µM*,?
COC(=O)C1=C(c2ccc(F)cc2F)C[C@@H]2CC[C@H]1N2C,0.1%,-0.4%,-4.1%,-0.6%,/,/,/,/
COC(=O)C1=C(c2ccc(OC(F)(F)F)cc2)C[C@@H]2CC[C@H]1N2C(=O)N1CCCCC1,3.1%,-11.2%,1.6%,-0.5%,/,/,/,/
ON=C1c2ccccc2-c2ccccc21,6.2%,?,-8.1%,?,/,/,6.6%,5.5%
O=C1NC(c2cc3ccccc3nc2Cl)Nc2ccccc21 (centres undefined),-0.1%,-5.1%,-3.8%,3.5%,-2.5%,?,/,/
O=C(NCC1CCN(Cc2cccc(Cl)c2)CC1)Nc1ccc(Cl)cc1,1.1%,?,-10.9%,?,/,/,?,?
O=C(O)/C=C\C(=O)Nc1ccc(N2CCN(c3ccc(Cl)c(Cl)c3)CC2)cc1,-4.8%,?,-6.3%,-0.1%,-9.5%,32.4%[46 µM],5.36µM*,10.7µM*
Cc1ccccc1NC(=O)CSc1nc2ccccc2c2nc(CCn3c(C)nc4ccccc43)nn12,/,/,/,2.5%,/,?,/,/
Cc1ccc(NC2c3ncccc3C(=O)N2c2ccccc2C)cc1C (centres undefined),-0.1%,?,-8.5%,-0.1%,-1.1%,5.3%,19µM*,?
COc1ccc(NC(=O)Nc2ccc3c(c2)C(=O)N([C@H](C)CO)C[C@H](C)[C@@H](CN(C)S(=O)(=O)c2ccc(F)cc2)O3)cc1,-2.4%,-0.3%,0.6%,8.0%,/,/,/,/
NS(=O)(=O)c1ccc(NC(=S)N2CCN(c3cccc(Cl)c3)CC2)cc1,-0.2%,?,-7.9%,7.4%,3.2%,?,10.7µM*,15.1µM*
COc1cccc(-n2nc(C(=O)N3CCC4(CC3)OCCO4)c3ccccc3c2=O)c1,-2.8%,-0.8%,1.9%,17.1%,5.9%,2.7%,/,/
O=C(OCc1cccc(C(F)(F)F)c1)c1ccc[nH]c1=O,-1.9%,6.01µM*,-1.9%,1.0%,/,/,3.01µM*,5.36µM*
SMILES,Rango-impB inh,Tb PFK inh-1,Rango dissoc inh,Chronic BCR inh,Luc counter,Lamin A splicing,Tb PFK KinaseGlo,Tb PFK inh-2
CCCCn1c(O)c(C(C)=Nc2ccc(OCC)cc2)c(=O)[nH]c1=O,-5.6%,-3.4%,5.8%,1.3%,-6.0%,?,/,/
O=C(O)c1ccccc1NS(=O)(=O)c1cccc(N=Nc2c(O)[nH]c(=S)[nH]c2=O)c1,-1.7%,?,19.7%,3.8%,/,/,/,/
COc1ccc(OC)c(CN2CCC(CNC(=O)Nc3cccc(Cl)c3)CC2)c1,-2.9%,?,-0.6%,?,2.5%,/,?,?
C=CC(=O)OCCO,-2.6%,/,-1.1%,/,/,/,/,/
Cc1nnc(Sc2cc(NCCO)c([N+](=O)[O-])c3nonc23)s1,-1.9%,5.36µM*,-26.2%,?,-2.1%,?,1.35µM*,1.51µM*
C=CCN1C(=O)c2ccccc2Sc2ccc(C(=O)N3CCC4(CC3)OCCO4)cc21,-2.9%,-1.3%,2.3%,-0.2%,1.0%,-3.4%,/,/
O=c1c2ccccc2sn1-c1cc(S(=O)(=O)N2CCOCC2)ccc1N1CCCC1,1.0%,9.53µM*,-6.2%,?,-3.4%,4.1%,?,?
O=c1[nH]c(=O)n(Cc2ccco2)c(O)c1C=NCc1cccs1,1.8%,/,-8.3%,/,-4.4%,7.4%,/,/
Cc1nnc(Sc2cc(NCCCO)c([N+](=O)[O-])c3nonc23)s1,-4.3%,6.01µM*,-0.2%,?,2.3%,/,1.9µM*,3.38µM*
Cc1nc2ccccc2n1CC(=O)c1ccc(O)c(O)c1,-5.5%,30.1µM*,11.9%,-4.6%,/,/,?,?
O=C(Cn1c(=O)oc2cc(S(=O)(=O)N3CCCC3)ccc21)Nc1cccc(C(F)(F)F)c1,6.3%,1.2%,-9.8%,9.3%,-5.7%,?,/,/
O=C(COc1ccc(F)c(Cl)c1)c1ccc[nH]1,0.4%,?,-2.9%,-4.8%,-8.9%,3.1%,?,?
CCOC(=O)c1c(-c2ccc(OC)cc2)oc2ccc(OC(=O)N(C)C)cc12,-3.7%,-0.8%,1.9%,?,3.2%,-12.4%,/,/
Cn1c(=O)c2c(ncn2CC(=O)Nc2nc(-c3ccccc3Cl)cs2)n(C)c1=O,0.6%,4.3%,-9.7%,-6.6%,-3.7%,?,/,/
O=C(CCC(=O)N1CCN(c2cccc(Cl)c2)CC1)N1CCN(c2ccccc2)CC1,0.5%,?,5.0%,-14.8%,/,/,?,?
